# IDE exosite FP = exo-site inhibitors of human IDE, primary screen, biochemical, fluorescence anisotropy, probe displacement; purified IDE, FL-6b probe fluorescence polarization; hits give low values; z-score at 20 µM; 17,000 tested, 6.3% active;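 active means z-score of -3 or lower, meaning strong loss of probe binding signal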;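 further: His-tagged human IDE residues 42-1019 made in E. coli with 30 nM FL-6b probe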
# Target sequence (P14735 42-1019 limits assumed): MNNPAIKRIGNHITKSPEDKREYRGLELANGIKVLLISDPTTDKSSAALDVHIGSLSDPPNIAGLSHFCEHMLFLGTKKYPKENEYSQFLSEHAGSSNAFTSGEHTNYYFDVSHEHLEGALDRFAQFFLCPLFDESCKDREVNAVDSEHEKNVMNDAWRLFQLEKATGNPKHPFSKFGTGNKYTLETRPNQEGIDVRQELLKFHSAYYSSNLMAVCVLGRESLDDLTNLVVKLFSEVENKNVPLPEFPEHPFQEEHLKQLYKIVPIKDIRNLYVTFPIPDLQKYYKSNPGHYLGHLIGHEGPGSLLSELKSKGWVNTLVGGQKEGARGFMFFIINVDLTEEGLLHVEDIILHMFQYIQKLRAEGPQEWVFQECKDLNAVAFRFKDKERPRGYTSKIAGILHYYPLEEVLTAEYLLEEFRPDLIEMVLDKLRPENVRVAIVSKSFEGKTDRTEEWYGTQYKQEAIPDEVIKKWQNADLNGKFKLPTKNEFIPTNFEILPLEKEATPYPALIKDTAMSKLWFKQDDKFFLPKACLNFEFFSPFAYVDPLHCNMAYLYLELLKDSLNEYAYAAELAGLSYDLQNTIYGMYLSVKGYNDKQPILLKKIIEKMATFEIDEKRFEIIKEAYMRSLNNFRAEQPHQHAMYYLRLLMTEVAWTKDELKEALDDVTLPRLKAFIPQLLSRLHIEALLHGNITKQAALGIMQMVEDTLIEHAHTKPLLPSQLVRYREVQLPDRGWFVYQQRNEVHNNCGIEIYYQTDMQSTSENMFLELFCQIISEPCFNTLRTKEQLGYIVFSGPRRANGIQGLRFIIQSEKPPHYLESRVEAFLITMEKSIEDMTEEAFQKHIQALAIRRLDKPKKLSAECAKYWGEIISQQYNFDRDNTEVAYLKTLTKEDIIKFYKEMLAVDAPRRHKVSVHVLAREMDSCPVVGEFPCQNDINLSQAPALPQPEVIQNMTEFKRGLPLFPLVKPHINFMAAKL
# Numbers stand for hits; i = inactive. Shown is part of a subset that was picked to be rich in hits.
SMILES,IDE exosite FP
CCC(=O)N1[C@H](CO)[C@H](c2ccc(-c3ccccc3OC)cc2)[C@@H]1CNC(C)=O,-15
N#C[C@@H]1[C@H](c2ccccc2-c2cccc(F)c2)[C@H](CO)N1C(=O)Cc1cccnc1,i
O=C(c1ccc(F)cc1)N1CC(=O)N2[C@H](C1)[C@@H](c1ccc(-c3ccccc3F)cc1)[C@@H]2CO,i
O=C(c1ccc(F)cc1)N1CC(=O)N2[C@H](C1)[C@@H](c1ccc(C3=CCCC3)cc1)[C@@H]2CO,i
COc1ccc(C[C@H]2CCn3cc(nn3)COC[C@@H](C)NC2=O)cc1,i
COc1cccc(-c2ccc([C@@H]3[C@H]4CN(S(=O)(=O)c5cccs5)CCCCN4[C@H]3CO)cc2)c1,i
O=C(C1CCOCC1)N1CC(=O)N2[C@@H](CO)[C@@H](c3ccc(C#Cc4cccc(F)c4)cc3)[C@@H]2C1,-4.8
COc1cccc(CN2C[C@@H]3N[C@H](C2)C3c2ccc(-c3ccncc3)cc2)c1 (stereo not given in full),i
O=C(NCC[C@@H]1CC[C@H](NS(=O)(=O)Cc2ccccc2)[C@@H](CO)O1)C1CCCCC1,i
O=C(NC[C@H]1[C@H](c2ccccc2)[C@H](CO)N1Cc1ccccn1)C1CCCC1,i
O=C1C[C@H](c2ccccc2)C(=O)N[C@H](c2ccccc2)C/C=C\C[C@H](c2ccccc2)N1,i
COCC(=O)N1CCCCN2[C@H](CO)[C@H](c3ccc(C#Cc4ccc(OC)cc4)cc3)[C@@H]2C1,-8.49
OC[C@@H]1[C@H](c2ccc(C#Cc3ccccc3F)cc2)[C@H]2CN(CC3CCOCC3)CCCCN12,i
C[C@@H]1CCCCO[C@H](CN(C)C(=O)c2ccncc2)[C@H](C)CN([C@H](C)CO)C(=O)c2cc(NC(=O)CCC(F)(F)F)ccc2O1,i
Cc1ccccc1-c1ccc(C2[C@@H]3CN(S(=O)(=O)Cc4ccccc4)C[C@H]2N3)cc1 (stereo not given in full),i
Cc1ccc(S(=O)(=O)N2[C@@H]3CNC[C@H]2C3c2ccc(-c3cccc(C)c3)cc2)cc1 (stereo not given in full),i
CC(C)C#Cc1ccc([C@@H]2[C@H](CO)N3CCCCN(C(=O)c4ccc5c(c4)OCO5)C[C@@H]23)cc1,i
C[C@H]1COCc2cn(nn2)CCCC(=O)N1,i
Cc1noc(C)c1NC(=O)N1C[C@H](O)COC[C@@H]2O[C@@H](CC(=O)N[C@H]3CCN(Cc4ccccc4)C3)CC[C@H]21,i
COc1cccc(S(=O)(=O)N2CCCCN3[C@H](CO)[C@@H](c4ccc(-c5ccccc5)cc4)[C@H]3C2)c1,i
COc1cccc(C(=O)Nc2ccc3c(c2)C(=O)N(C)[C@H]2CC[C@@H](CC(=O)NCc4ccc(F)cc4)O[C@@H]2CO3)c1,-6.2
O=C(c1ccccc1F)N1CC(=O)N2[C@H](CO)[C@H](c3ccc(-c4ccccc4)cc3)[C@@H]2C1,i
Cc1noc(C)c1S(=O)(=O)Nc1ccc2c(c1)C(=O)N([C@H](C)CO)C[C@@H](C)[C@@H](CN(C)Cc1ccc(C(=O)O)cc1)OCCCC[C@H](C)O2,i
C[C@@H](O)C#Cc1ccc([C@H]2[C@@H](CO)N3CCCCN(S(=O)(=O)c4ccccc4)C[C@H]23)cc1,i
O=C(C1CCOCC1)N1CC(=O)N2[C@H](C1)[C@@H](c1ccc(C#CCc3ccccc3)cc1)[C@@H]2CO,i
SMILES,IDE exosite FP
O=C(Nc1cccc(F)c1)N1CC(=O)N2[C@H](CO)[C@@H](c3ccc(-c4ccccc4)cc3)[C@H]2C1,i
COCC(=O)N1[C@@H](C#N)[C@@H](c2ccccc2)[C@@H]1CO,i
Cc1ccccc1-c1ccc([C@H]2[C@H]3CN(C(=O)Nc4ccc(F)cc4)CC(=O)N3[C@H]2CO)cc1,-7
C[C@@H]1CCCCO[C@@H](CN(C)Cc2ccc(C(=O)O)cc2)[C@H](C)CN([C@H](C)CO)C(=O)c2cc(N(C)C)ccc2O1,i
COc1ccc2c3c([nH]c2c1)[C@@H](CO)N(C(C)=O)CC31CCN(C(C)=O)CC1,i
C/C=C/c1ccc([C@H]2[C@@H](CNC(=O)c3ccccn3)N(C(=O)CC)[C@H]2CO)cc1,i
COCC#Cc1ccc([C@H]2[C@@H](CO)N3CCCCN(Cc4ccncc4)C[C@H]23)cc1,i
O=C(C1CCOCC1)N1CC(=O)N2[C@@H](CO)[C@@H](c3ccc(C#CCc4ccccc4)cc3)[C@@H]2C1,i
FC(F)(F)c1cccc(CN2[C@@H]3CNC[C@H]2C3c2ccc(-c3ccncc3)cc2)c1 (stereo not given in full),i
COc1ccccc1-c1ccc([C@@H]2[C@H](CO)N3CCCCN(S(=O)(=O)c4cn(C)cn4)C[C@@H]23)cc1,-13
COc1ccc(S(=O)(=O)N(C)C[C@H]2OCCCC[C@H](C)Oc3ccc(NC(=O)Cc4ccccc4)cc3C(=O)N([C@H](C)CO)C[C@@H]2C)cc1,i
CCC(=O)N1CC(=O)N2[C@H](CO)[C@H](c3ccc(-c4cccnc4)cc3)[C@H]2C1,-3.12
O=C(O)C[C@@H]1C=C[C@H](NC(=O)Nc2cc(F)ccc2F)[C@@H](CO)O1,i
CCC(=O)N1[C@@H](CO)[C@@H](c2ccc(-c3cccc(F)c3)cc2)[C@@H]1CNC(C)=O,i
Cc1ccccc1-c1ccc([C@@H]2[C@H]3CN(S(C)(=O)=O)CC(=O)N3[C@H]2CO)cc1,-5.1
CN(C)CC(=O)N1CC(=O)N2[C@H](CO)[C@@H](c3ccc(/C=C/c4ccccc4)cc3)[C@H]2C1,-5.6
Cc1cccc(-c2ccc([C@@H]3[C@@H](CO)N4C(=O)CN(S(=O)(=O)c5cccc(F)c5)C[C@@H]34)cc2)c1,i
O=C(c1ccccn1)N1C[C@H]2[C@@H](c3ccccc31)[C@@H](CO)N2C(=O)C1CCCCC1,i
CCC(=O)N1CC2(C1)[C@@H](c1ccc(-c3cccc(C)c3)cc1)[C@H](CO)N2S(C)(=O)=O,i
N#C[C@@H]1N[C@H](CO)[C@H]1c1ccc(-c2ccccc2F)cc1,i
COc1ccc(C#Cc2ccc([C@H]3[C@H](CO)N4C(=O)CN(C(=O)c5cccnc5)C[C@@H]34)cc2)cc1,i
CC(C)C#Cc1ccc([C@@H]2[C@H]3CN(C(=O)c4ccc(F)cc4)CCCCN3[C@H]2CO)cc1,i
COCC(=O)N1CCCCN2[C@H](C1)[C@H](c1ccc(-c3ccccc3)cc1)[C@@H]2CO,i
O=C(Nc1ccccc1)N1CCCCN2[C@@H](CO)[C@H](c3ccc(C#Cc4ccccc4)cc3)[C@@H]2C1,i
CCCNC(=O)N1CC(=O)N2[C@@H](CO)[C@@H](c3ccc(C#Cc4cccc(F)c4)cc3)[C@@H]2C1,i
SMILES,IDE exosite FP
Cc1cccc(-c2ccc([C@H]3[C@@H](CO)N4C(=O)CN(C(=O)c5ccc6c(c5)OCO6)C[C@@H]34)cc2)c1,-3.1
N#C[C@@H]1[C@H](c2ccccc2)[C@H](CO)N1S(=O)(=O)c1ccc(-c2ccccc2)cc1,i
FC(F)(F)c1ccccc1CN1[C@@H]2CNC[C@H]1C2c1ccc(-c2ccncc2)cc1 (stereo not given in full),i
CC(C)NC(=O)Nc1ccc2c(c1)C(=O)N([C@H](C)CO)C[C@@H](C)[C@H](CN(C)C(=O)C1CCCCC1)OCCCC[C@H](C)O2,i
CCS(=O)(=O)N1CC(=O)N2[C@@H](CO)[C@H](c3ccc(-c4ccccc4F)cc3)[C@@H]2C1,i
O=C(C1CCCC1)N1CC2(C1)[C@@H](c1ccccc1)[C@H](CO)N2Cc1ccc(Cl)cc1,i
CCCNC(=O)N1CC(=O)N2[C@H](C1)[C@@H](c1ccc(C#Cc3ccc(F)cc3)cc1)[C@@H]2CO,i
O=C1[C@H](Cc2ccc(F)cc2)CCn2cc(nn2)COC[C@H]2CCCN12,i
